Measurements reported in the supplement of paper PMC10849652.
Of roughly 7,900 targets only a part is listed; those with a hit were picked by preference. About 0.6% of all pairs of compound and target were hits.

Legend:
Assay in all cases: log2 fold change, soluble protein after heating vs DMSO (PISA); higher = thermal stabilisation; K562 cells, 10 uM, 30 min; active = over 0.2 and 3.5 SD of the protein, either way, in both replicates (recomputed)
[1] = compound: COC1=CC=C(C=C1)CN2C=CC3=C2C=C(C=C3)C(=O)NO
In short: (§1)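 K562 cells at 2×10^6 cells/mL were given 10 μM compound for 30 min. Aliquots then went through 3 min of heating across 48°C-58°C, were pooled, and were extracted in PBS with 0.5% NP-40 at 4°C, and the supernatant after 21,000xg for 90 min was quantified by TMTpro 16plex LC-MS/MS with channel sums equalised. Thermal stability relative to control samples, from duplicates, is given as log2 fold change.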

filanesib = compound: CON(C)C(=O)N1N=C(c2cc(F)ccc2F)S[C@@]1(CCCN)c1ccccc1 [filanesib]
In short: as §1

zotarolimus = compound: CO[C@H]1C[C@@H]2CC[C@@H](C)[C@@](O)(O2)C(=O)C(=O)N2CCCC[C@H]2C(=O)O[C@H]([C@H](C)C[C@@H]2CC[C@H](n3cnnn3)[C@H](OC)C2)CC(=O)[C@H](C)/C=C(\C)[C@@H](O)[C@@H](OC)C(=O)[C@H](C)C[C@H](C)/C=C/C=C/C=C/1C [zotarolimus]
In short: as §1

idasanutlin = compound: COc1cc(C(=O)O)ccc1NC(=O)[C@@H]1N[C@@H](CC(C)(C)C)[C@](C#N)(c2ccc(Cl)cc2F)[C@H]1c1cccc(Cl)c1F [idasanutlin]
In short: as §1

alisertib = compound: COc1cc(Nc2ncc3c(n2)-c2ccc(Cl)cc2C(c2c(F)cccc2OC)=NC3)ccc1C(=O)O [alisertib]
In short: as §1

[2] = compound: COc1cc2nc(-c3cc(F)ccc3O)nc(N[C@@H]3CNC[C@H]3C(C)(C)O)c2cc1OC
In short: as §1

gefitinib = compound: COc1cc2ncnc(Nc3ccc(F)c(Cl)c3)c2cc1OCCCN1CCOCC1 [gefitinib]
In short: as §1

[3] = compound: COc1cccc2cc(-c3nc([C@H]4CC[C@H](C(=O)O)CC4)n4ncnc(N)c34)[nH]c12
In short: as §1

lapatinib = compound: CS(=O)(=O)CCNCc1ccc(-c2ccc3ncnc(Nc4ccc(OCc5cccc(F)c5)c(Cl)c4)c3c2)o1 [lapatinib]
In short: as §1

pictilisib = compound: CS(=O)(=O)N1CCN(Cc2cc3nc(-c4cccc5[nH]ncc45)nc(N4CCOCC4)c3s2)CC1 [pictilisib]
In short: as §1

[4] = compound: CS(=O)(=O)c1ccc(-c2cnc(N)c(C(=O)Nc3ccccc3)n2)cc1
In short: as §1

crizotinib = compound: C[C@@H](Oc1cc(-c2cnn(C3CCNCC3)c2)cnc1N)c1c(Cl)ccc(F)c1Cl [crizotinib]
In short: as §1

[5] = compound: C[C@@H]1COCCN1C2=NC(=NC(=C2)C3(CC3)S(=O)(=O)C)C4=C5C=CNC5=CC=C4
In short: as §1

[6] = compound: C[C@H](C1=CC=C(C=C1)C(=O)NC2=C3C=CNC3=NC=C2)N
In short: as §1

duvelisib = compound: C[C@H](Nc1ncnc2nc[nH]c12)c1cc2cccc(Cl)c2c(=O)n1-c1ccccc1 [duvelisib]
In short: as §1

gandotinib = compound: Cc1cc(Nc2cc(CN3CCOCC3)c3nc(C)c(Cc4ccc(Cl)cc4F)n3n2)n[nH]1 [gandotinib]
In short: as §1

tozasertib = compound: Cc1cc(Nc2cc(N3CCN(C)CC3)nc(Sc3ccc(NC(=O)C4CC4)cc3)n2)n[nH]1 [tozasertib]
In short: as §1

[7] = compound: Cc1cc(SCc2sc(-c3ccc(C(F)(F)F)cc3)nc2C)ccc1OCC(=O)O
In short: as §1

doramapimod = compound: Cc1ccc(-n2nc(C(C)(C)C)cc2NC(=O)Nc2ccc(OCCN3CCOCC3)c3ccccc23)cc1 [doramapimod]
In short: as §1

ispinesib = compound: Cc1ccc(C(=O)N(CCCN)[C@@H](c2nc3cc(Cl)ccc3c(=O)n2Cc2ccccc2)C(C)C)cc1 [ispinesib]
In short: as §1

Measured: log2 fold change

ABITRAM (UniProt Q9NX38)
Sequence of UniProt Q9NX38 (Q9NX38 whole entry, looked up): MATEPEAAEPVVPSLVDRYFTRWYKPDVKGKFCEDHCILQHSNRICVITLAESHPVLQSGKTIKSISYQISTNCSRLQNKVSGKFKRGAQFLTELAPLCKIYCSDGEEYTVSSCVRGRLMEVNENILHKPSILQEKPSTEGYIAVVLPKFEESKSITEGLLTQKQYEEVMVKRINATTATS
inactive: [1] 0.06 | filanesib 0.036 | zotarolimus 0.041 | idasanutlin 0.022 | alisertib 0.101 | [2] 0.006 | gefitinib 0.111 | [3] 0.139 | lapatinib 0.021 | pictilisib 0.053 | [4] 0.055 | crizotinib 0.012 | [5] 0.1 | [6] -0.011 | duvelisib 0.029 | gandotinib 0.169 | tozasertib -0.012 | [7] 0.079 | doramapimod 0.006 | ispinesib 0.108

ACOX3 (UniProt O15254)
Sequence of UniProt O15254 (O15254 whole entry, looked up): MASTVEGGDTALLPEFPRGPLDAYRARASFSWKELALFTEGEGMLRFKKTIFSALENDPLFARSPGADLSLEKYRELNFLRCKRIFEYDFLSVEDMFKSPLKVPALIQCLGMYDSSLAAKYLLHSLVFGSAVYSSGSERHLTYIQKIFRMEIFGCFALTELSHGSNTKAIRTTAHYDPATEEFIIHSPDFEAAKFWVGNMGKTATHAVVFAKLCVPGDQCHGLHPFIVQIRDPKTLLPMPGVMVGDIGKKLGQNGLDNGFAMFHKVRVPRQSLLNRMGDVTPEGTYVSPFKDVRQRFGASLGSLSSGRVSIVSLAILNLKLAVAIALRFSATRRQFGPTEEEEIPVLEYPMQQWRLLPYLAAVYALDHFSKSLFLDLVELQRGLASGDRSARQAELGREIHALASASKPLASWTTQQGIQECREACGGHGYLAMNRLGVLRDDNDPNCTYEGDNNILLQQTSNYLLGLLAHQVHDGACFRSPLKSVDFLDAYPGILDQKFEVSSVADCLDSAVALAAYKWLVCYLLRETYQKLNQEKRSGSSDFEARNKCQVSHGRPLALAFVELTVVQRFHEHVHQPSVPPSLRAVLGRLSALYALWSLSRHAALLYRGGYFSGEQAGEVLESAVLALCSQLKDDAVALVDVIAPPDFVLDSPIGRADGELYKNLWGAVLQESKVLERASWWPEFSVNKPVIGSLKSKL
inactive: [1] 0.138 | filanesib 0.042 | zotarolimus -0.037 | idasanutlin 0.074 | alisertib 0.555 | [2] -0.106 | gefitinib 0.116 | [3] 0.144 | lapatinib 0.41 | [4] -0.006 | crizotinib -0.091 | [5] 0.016 | [6] 0.065 | tozasertib -0.018 | doramapimod 0.14

ALKBH4 (UniProt Q9NXW9)
Sequence of UniProt Q9NXW9 (Q9NXW9 whole entry, looked up): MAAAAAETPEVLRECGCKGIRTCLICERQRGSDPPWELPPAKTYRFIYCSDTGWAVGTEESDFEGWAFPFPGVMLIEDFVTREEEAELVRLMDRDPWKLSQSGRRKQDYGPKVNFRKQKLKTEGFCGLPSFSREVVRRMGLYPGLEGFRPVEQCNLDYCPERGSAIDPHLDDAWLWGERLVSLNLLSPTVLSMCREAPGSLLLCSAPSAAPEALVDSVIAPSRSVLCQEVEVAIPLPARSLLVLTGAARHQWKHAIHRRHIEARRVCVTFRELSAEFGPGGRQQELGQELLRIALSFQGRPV
inactive: [1] -0.203 | filanesib -0.036 | zotarolimus 0.06 | idasanutlin -0.036 | alisertib 0.086 | [2] -0.058 | [3] 0.014 | lapatinib -0.023 | pictilisib 0.106 | [4] 0.082 | crizotinib -0.033 | [5] 0.172 | [6] 0.029 | duvelisib -0.068 | gandotinib -0.084 | tozasertib 0.024 | [7] 0.12 | doramapimod 0.037 | ispinesib -0.109

ARPP19 (UniProt P56211)
Sequence of UniProt P56211 (P56211 whole entry, looked up): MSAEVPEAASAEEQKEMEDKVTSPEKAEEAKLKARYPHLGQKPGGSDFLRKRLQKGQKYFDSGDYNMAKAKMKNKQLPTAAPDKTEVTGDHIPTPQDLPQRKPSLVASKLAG
inactive: filanesib 0.033 | zotarolimus -0.016 | idasanutlin 0.002 | alisertib -0.061 | [2] -0.184 | gefitinib -0.007 | [3] 0.075 | lapatinib -0.01 | pictilisib -0.073 | [4] -0.017 | crizotinib 0.059 | [5] 0.006 | [6] -0.106 | duvelisib -0.082 | gandotinib 0.019 | tozasertib -0.031 | [7] -0.106 | doramapimod -0.037 | ispinesib 0.048
active: [1] 0.294

ARFGEF1 (UniProt Q9Y6D6)
active: [2] 0.246
inactive: [1] 0.043 | filanesib 0.014 | zotarolimus 0.111 | idasanutlin -0.092 | alisertib -0.075 | gefitinib 0.06 | [3] 0.016 | lapatinib 0.116 | pictilisib 0.006 | [4] 0.03 | crizotinib -0.135 | [5] 0.022 | [6] 0.052 | duvelisib 0.021 | gandotinib -0.014 | tozasertib 0.049 | [7] 0.004 | doramapimod 0.067 | ispinesib -0.024

AGAP3 isoform 4 (UniProt Q96P47)
Sequence of UniProt Q96P47 (Q96P47 whole entry, looked up): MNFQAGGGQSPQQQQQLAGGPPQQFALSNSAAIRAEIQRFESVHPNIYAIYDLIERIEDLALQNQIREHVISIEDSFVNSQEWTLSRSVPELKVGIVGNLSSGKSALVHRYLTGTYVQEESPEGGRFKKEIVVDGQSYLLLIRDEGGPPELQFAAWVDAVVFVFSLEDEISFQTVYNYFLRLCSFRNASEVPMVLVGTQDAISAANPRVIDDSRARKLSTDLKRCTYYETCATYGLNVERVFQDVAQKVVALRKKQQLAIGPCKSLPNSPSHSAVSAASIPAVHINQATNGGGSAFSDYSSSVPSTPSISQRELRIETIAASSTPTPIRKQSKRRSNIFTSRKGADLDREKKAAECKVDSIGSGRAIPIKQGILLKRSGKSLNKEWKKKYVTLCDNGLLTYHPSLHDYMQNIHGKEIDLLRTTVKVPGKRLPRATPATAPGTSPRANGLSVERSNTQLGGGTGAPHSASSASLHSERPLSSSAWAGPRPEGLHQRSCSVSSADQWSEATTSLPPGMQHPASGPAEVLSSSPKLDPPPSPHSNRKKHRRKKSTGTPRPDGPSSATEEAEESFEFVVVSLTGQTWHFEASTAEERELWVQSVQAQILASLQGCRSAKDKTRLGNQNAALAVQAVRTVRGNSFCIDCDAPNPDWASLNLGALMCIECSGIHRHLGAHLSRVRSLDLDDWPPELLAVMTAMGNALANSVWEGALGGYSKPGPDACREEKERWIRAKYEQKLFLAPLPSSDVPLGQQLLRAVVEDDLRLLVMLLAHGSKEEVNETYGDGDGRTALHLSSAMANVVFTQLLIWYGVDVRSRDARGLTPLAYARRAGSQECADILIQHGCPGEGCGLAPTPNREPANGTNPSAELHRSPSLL
inactive: [1] -0.051 | filanesib 0.24 | zotarolimus -0.02 | idasanutlin 0.12 | alisertib -0.073 | [2] 0.079 | gefitinib 0.28 | [3] -0.1 | lapatinib 0.038 | [4] -0.041 | crizotinib -0.231 | [5] -0.133 | [6] 0.07 | tozasertib 0.183 | doramapimod 0.125 | ispinesib -0.069

AFG1L (UniProt Q8WV93)
inactive: [1] -0.17 | filanesib -0.239 | zotarolimus 0.018 | idasanutlin 0.016 | alisertib -0.065 | [2] -0.18 | gefitinib -0.012 | [3] 0.107 | lapatinib 0.041 | [4] -0.04 | crizotinib -0.027 | [5] 0.074 | [6] 0.001 | duvelisib 0.078 | tozasertib -0.147 | [7] -0.019 | doramapimod 0.002 | ispinesib -0.253

APAF1 (UniProt O14727)
Sequence of UniProt O14727 (O14727 whole entry, looked up): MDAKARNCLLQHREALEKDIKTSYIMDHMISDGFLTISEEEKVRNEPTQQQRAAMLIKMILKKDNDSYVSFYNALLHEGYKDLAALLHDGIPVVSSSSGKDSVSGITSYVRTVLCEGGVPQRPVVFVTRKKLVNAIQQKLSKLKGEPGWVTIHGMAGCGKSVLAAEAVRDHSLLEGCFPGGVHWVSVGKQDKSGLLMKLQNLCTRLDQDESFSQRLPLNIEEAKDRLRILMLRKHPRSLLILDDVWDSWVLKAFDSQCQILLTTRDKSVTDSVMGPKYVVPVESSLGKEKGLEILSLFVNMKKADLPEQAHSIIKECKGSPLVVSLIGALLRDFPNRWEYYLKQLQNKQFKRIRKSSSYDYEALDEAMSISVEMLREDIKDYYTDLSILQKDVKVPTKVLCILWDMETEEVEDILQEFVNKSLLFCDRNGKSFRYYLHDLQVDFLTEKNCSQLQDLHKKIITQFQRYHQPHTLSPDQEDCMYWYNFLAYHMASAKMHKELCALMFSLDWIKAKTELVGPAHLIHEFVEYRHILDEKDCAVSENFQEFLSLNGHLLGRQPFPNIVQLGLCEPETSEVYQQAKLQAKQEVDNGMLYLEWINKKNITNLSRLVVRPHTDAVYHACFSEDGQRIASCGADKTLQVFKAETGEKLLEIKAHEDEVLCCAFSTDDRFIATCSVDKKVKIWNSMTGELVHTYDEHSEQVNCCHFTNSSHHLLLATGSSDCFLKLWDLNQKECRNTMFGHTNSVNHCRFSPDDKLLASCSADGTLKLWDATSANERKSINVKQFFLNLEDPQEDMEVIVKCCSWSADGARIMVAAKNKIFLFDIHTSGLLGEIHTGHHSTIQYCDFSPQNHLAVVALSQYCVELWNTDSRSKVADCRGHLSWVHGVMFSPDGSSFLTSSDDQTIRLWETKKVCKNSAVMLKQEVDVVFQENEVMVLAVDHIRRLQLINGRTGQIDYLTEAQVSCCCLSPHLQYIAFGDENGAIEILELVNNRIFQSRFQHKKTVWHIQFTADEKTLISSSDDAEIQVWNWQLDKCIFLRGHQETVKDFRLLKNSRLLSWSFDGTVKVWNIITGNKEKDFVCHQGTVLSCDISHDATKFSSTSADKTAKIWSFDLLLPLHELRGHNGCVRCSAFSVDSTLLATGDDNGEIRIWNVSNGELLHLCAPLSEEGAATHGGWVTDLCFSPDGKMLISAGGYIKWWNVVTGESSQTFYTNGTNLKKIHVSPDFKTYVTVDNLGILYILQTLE
inactive: [1] -0.023 | filanesib -0.066 | zotarolimus -0.03 | idasanutlin -0.068 | alisertib 0.08 | [2] 0.279 | gefitinib -0.163 | [3] 0.09 | lapatinib 0.369 | pictilisib -0.04 | [4] -0.045 | crizotinib 0.045 | [5] 0.115 | [6] -0.061 | duvelisib 0.268 | gandotinib 0.047 | [7] 0.119 | doramapimod 0.006 | ispinesib -0.181

ADD1 isoform 4 (UniProt P35611)
inactive: [1] -0.054 | zotarolimus -0.065 | pictilisib -0.068 | crizotinib 0.152 | [5] -0.213 | [6] 0.186 | gandotinib -0.153 | doramapimod -0.075

ACVR1 (UniProt Q04771)
inactive: filanesib -0.022 | zotarolimus -0.371 | idasanutlin -0.156 | alisertib -0.096 | [2] 0.133 | [3] -0.13 | lapatinib -0.004 | pictilisib 0.248 | [4] 0.38 | [5] 0.04 | duvelisib 0.074 | gandotinib 0.109 | tozasertib 0.014 | [7] -0.061
active: [6] 0.642

AUNIP isoform 2 (UniProt Q9H7T9)
Sequence of UniProt Q9H7T9 (Q9H7T9 whole entry, looked up): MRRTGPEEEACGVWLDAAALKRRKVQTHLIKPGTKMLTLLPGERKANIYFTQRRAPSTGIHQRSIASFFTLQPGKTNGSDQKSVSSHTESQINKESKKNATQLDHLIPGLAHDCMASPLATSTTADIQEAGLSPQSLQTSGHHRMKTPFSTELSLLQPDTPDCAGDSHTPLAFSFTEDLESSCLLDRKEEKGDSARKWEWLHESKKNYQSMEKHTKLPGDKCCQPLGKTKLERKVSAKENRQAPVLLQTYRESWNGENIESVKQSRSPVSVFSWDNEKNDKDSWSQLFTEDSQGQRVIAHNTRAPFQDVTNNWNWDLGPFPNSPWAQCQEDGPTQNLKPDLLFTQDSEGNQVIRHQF
inactive: filanesib 0.125 | zotarolimus -0.044 | idasanutlin 0.142 | [2] -0.229 | lapatinib 0.099 | [4] 0.117 | [6] -0.007 | duvelisib 0.157 | tozasertib -0.203 | [7] 0.056

AKNA (UniProt Q7Z591)
inactive: filanesib 0.04 | zotarolimus 0.01 | [2] 0.205 | lapatinib -0.059 | [4] -0.015 | [6] -0.02

ALG14 (UniProt Q96F25)
Sequence of UniProt Q96F25 (Q96F25 whole entry, looked up): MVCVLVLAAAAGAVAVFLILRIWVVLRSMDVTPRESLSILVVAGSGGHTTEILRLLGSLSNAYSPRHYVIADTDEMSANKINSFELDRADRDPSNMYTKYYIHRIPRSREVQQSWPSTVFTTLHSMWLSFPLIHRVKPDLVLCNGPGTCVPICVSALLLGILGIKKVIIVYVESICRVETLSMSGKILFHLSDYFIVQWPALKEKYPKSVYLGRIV
inactive: [1] -0.2 | zotarolimus -0.109 | idasanutlin -0.091 | alisertib 0.112 | [2] -0.19 | gefitinib 0.074 | [3] 0.077 | lapatinib 0.168 | pictilisib -0.467 | crizotinib -0.034 | [5] -0.117 | [6] -0.042 | duvelisib 0.01 | tozasertib -0.134 | [7] -0.002 | doramapimod -0.038 | ispinesib -0.018
active: gandotinib -0.798

ARHGAP25 isoform 4 (UniProt P42331)
inactive: zotarolimus -0.077 | idasanutlin -0.123 | alisertib -0.068 | gefitinib 0.08 | [3] -0.11 | pictilisib 0.085 | [5] -0.066 | [6] 0.309 | duvelisib -0.067 | gandotinib -0.056 | tozasertib 0.111 | [7] 0.299

ARL4A (UniProt P40617)
inactive: idasanutlin 0.056 | alisertib 0.042 | [3] 0.094

ANGEL1 (UniProt Q9UNK9)
inactive: [1] 0.024 | crizotinib -0.058 | tozasertib -0.077 | doramapimod -0.028 | ispinesib 0.27

ARFIP1 isoform 2 (UniProt P53367)
inactive: [1] -0.225 | filanesib -0.082 | alisertib -0.17 | [2] -0.013 | gefitinib -0.067 | [3] -0.068 | lapatinib 0.05 | pictilisib -0.154 | [4] -0.03 | crizotinib -0.266 | [5] 0.047 | duvelisib 0.11 | gandotinib -0.112 | [7] 0.081 | doramapimod 0.087

AIF1 (UniProt P55008)
inactive: filanesib 0.038 | idasanutlin 0.052 | [2] 0.083 | lapatinib 0.053 | [4] 0.008 | [5] 0.11 | ispinesib -0.317

ASS1 (UniProt P00966)
inactive: filanesib -0.101 | zotarolimus 0.012 | idasanutlin -0.085 | alisertib 0.254 | [2] 0.047 | gefitinib -0.005 | [3] 0.056 | lapatinib -0.012 | pictilisib 0.018 | [4] 0.033 | [5] 0.017 | [6] -0.079 | duvelisib 0.039 | gandotinib -0.014 | tozasertib -0.085 | [7] -0.062 | ispinesib -0.205

AARSD1 (UniProt Q9BTE6)
inactive: [1] -0.659 | zotarolimus 0.055 | idasanutlin -0.071 | alisertib 0.08 | [2] 0.036 | gefitinib 0.157 | [3] -0.016 | lapatinib 0.069 | crizotinib -0.036 | [6] 0.033 | duvelisib -0.258 | [7] 0.026 | doramapimod -0.096

ARMC8 isoform 6 (UniProt Q8IUR7)
inactive: idasanutlin 0.072 | gefitinib 0.072

ARRDC1 (UniProt Q8N5I2)
Sequence of UniProt Q8N5I2 (Q8N5I2 whole entry, looked up): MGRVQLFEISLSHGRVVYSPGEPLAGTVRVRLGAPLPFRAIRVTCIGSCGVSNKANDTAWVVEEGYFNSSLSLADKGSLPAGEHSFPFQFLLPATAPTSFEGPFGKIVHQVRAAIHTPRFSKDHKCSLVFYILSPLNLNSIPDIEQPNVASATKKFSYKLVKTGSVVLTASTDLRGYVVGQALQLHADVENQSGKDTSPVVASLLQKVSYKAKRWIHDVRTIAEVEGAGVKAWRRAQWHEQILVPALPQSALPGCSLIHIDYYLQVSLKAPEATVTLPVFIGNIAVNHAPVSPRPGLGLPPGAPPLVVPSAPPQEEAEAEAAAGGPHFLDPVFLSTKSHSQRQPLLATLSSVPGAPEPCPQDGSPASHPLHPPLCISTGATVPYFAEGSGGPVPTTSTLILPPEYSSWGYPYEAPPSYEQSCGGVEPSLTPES
inactive: filanesib 0.013 | zotarolimus 0.182 | alisertib 0.152 | [2] -0.098 | gefitinib -0.009 | [3] 0 | lapatinib 0.01 | pictilisib -0.092 | [4] 0.015 | [5] -0.097 | [6] 0.205 | duvelisib -0.263 | gandotinib 0.1 | tozasertib -0.075 | [7] -0.071 | ispinesib -0.082

ALDH2 isoform 2 (UniProt P05091)
Sequence of UniProt P05091 (P05091 whole entry, looked up): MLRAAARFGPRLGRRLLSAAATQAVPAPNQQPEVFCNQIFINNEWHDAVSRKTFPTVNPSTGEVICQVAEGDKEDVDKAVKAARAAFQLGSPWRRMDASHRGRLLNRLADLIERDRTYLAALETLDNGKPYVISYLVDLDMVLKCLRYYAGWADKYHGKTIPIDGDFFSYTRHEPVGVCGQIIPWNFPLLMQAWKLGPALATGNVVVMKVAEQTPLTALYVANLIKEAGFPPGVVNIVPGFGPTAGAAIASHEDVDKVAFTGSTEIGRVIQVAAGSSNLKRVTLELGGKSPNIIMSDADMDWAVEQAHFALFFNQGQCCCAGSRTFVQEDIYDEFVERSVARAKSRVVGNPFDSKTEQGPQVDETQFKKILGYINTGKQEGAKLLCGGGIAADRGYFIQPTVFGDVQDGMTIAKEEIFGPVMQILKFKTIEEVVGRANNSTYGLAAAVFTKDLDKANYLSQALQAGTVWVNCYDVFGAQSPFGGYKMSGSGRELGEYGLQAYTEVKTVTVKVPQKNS
inactive: filanesib 0.013 | idasanutlin 0 | [2] 0.166 | lapatinib -0.266 | pictilisib -0.035 | [4] 0.209 | [5] 0.244 | gandotinib -0.027 | tozasertib -0.224 | ispinesib -0.214
